PubChem BioAssay AID624255 (Broad Institute, 2012)
Where “and” joins values, the source holds several entries; their conditions need not be identical. Equal entries are not always repeated. In all, about 77,000 compounds went through this assay and about 4,600 (6%) were called active. About 1% were inconclusive and are not listed. This excerpt belongs to a sample that is enriched for actives. Values without a mark were called inactive.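 The calls were made as follows: active = mean inhibition above about 93%, with at least 55% of replicates each passing it (limit read from the data, passing the limit was not always enough); inconclusive = only one of those two conditions holds; inactive = neither condition holds.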

experiment: T. cruzi intracellular proliferation inhibitors, primary screen, cell-based, beta-gal Tulahuen parasites, NIH3T3 host, luminescence (AID 624255); conditions: T. cruzi beta-gal in NIH3T3, GalScreen luminescence, 90 h; at 8.34 µM; active compounds read high

SMILES	inhibition
CCCNC(=O)C[C@H]1CC[C@H]2[C@@H](COC[C@H](O)CN2C(=O)Nc2c(C)noc2C)O1	-19.4%
CNC[C@H]1OCCCC[C@@H](C)Oc2ccc(NS(C)(=O)=O)cc2C(=O)N([C@@H](C)CO)C[C@H]1C	61.9%
C[C@H]1CCCCO[C@H](CN(C)CC2CC2)[C@@H](C)CN([C@@H](C)CO)C(=O)c2cc(NS(C)(=O)=O)ccc2O1	4.98%
O=C(C1CCCC1)N1CCCCN2[C@@H](CO)[C@H](c3ccc(-c4cccc(F)c4)cc3)[C@@H]2C1	111% (active)
CO[C@@H]1CN(C)C(=O)c2cc(NC(=O)NC(C)C)ccc2OC[C@@H](C)N(CC2CC2)C[C@@H]1C	-28.4%
Cc1ccc(S(=O)(=O)Nc2ccc3c(c2)C(=O)N([C@@H](C)CO)C[C@@H](C)[C@H](CN(C)C(=O)NC(C)C)OCCCC[C@H](C)O3)cc1	46%
O=C(C[C@H]1CC[C@H]2[C@@H](COC[C@@H](O)CN2S(=O)(=O)c2cccc(Cl)c2)O1)NC1CCCC1	-59.2%
Cc1ccc(S(=O)(=O)Nc2ccc3c(c2)C(=O)N([C@@H](C)CO)C[C@@H](C)[C@H](CN(C)Cc2ccncc2)O3)cc1	5.91%
C[C@@H]1CN([C@H](C)CO)C(=O)c2cc(-c3cccc(C#N)c3)cnc2O[C@H]1CN(C)C(=O)C1CCC1	-99.6%
CN(C)C(=O)[C@H]1[C@H](CO)[C@H]2Cn3c(ccc(-c4ccc(F)cc4)c3=O)[C@H]2N1C(=O)c1ccccn1	32.7%
CCC(=O)N(C)C[C@H]1Oc2cc(C#CCC(C)C)ccc2S(=O)(=O)N([C@H](C)CO)C[C@H]1C	41.2%
CN1C(=O)c2cc(NS(C)(=O)=O)ccc2OC[C@H]2O[C@H](CC(=O)NCc3ccccc3)CC[C@H]21	-19.6%
CC(C)C#Cc1ccc([C@@H]2[C@@H](CO)N3CCCCN(C(=O)c4ccc5c(c4)OCO5)C[C@H]23)cc1	67.5%
OC[C@@H]1[C@H](c2ccc(C3=CCCC3)cc2)[C@H]2CN(Cc3ccncc3)CCCCN12	75.8%
CN(C)C(=O)c1ccc(-c2ccc([C@H]3[C@H](CO)N4CCCCN(S(C)(=O)=O)C[C@@H]34)cc2)cc1	83.3%
CCC(=O)N(C)C[C@H]1Oc2cc(C#CC3CC3)ccc2S(=O)(=O)N([C@@H](C)CO)C[C@@H]1C	3.97%
O=C(C[C@@H]1CC[C@@H]2[C@H](COC[C@H](O)CN2S(=O)(=O)c2ccc(F)cc2)O1)NCc1ccc(Cl)c(Cl)c1	54.2%
O=C(C[C@H]1CC[C@H]2[C@@H](COC[C@H](O)CN2CCC(F)(F)F)O1)N1CCC(Cc2ccccc2)CC1	65.1%

SMILES	inhibition
CNC[C@H]1OCCCC[C@@H](C)Oc2ccc(NC(=O)Nc3ccc(C(F)(F)F)cc3)cc2C(=O)N([C@H](C)CO)C[C@H]1C	69.3%
O=C(C[C@@H]1CC[C@@H](NC(=O)CC2CC2)[C@H](CO)O1)NCc1ccc(-c2ccccc2)cc1	36.4%
COc1ccc(-c2ccc([C@H]3[C@H]4CN(C(=O)c5ccc6c(c5)OCO6)CCCCN4[C@H]3CO)cc2)cc1	117% (active)
COc1ccc(S(=O)(=O)N(C)C[C@@H]2OCCCC[C@@H](C)Oc3ccc(NS(=O)(=O)c4ccccc4)cc3C(=O)N([C@@H](C)CO)C[C@H]2C)cc1	71.3%
O=C(C[C@@H]1CC[C@@H]2[C@H](COC[C@H](O)CN2C(=O)Cc2ccccc2)O1)NC1CCC1	27.2%
C[C@H]1CN([C@@H](C)CO)C(=O)c2cc(C#CC3CCCCC3)cnc2O[C@H]1CN(C)S(=O)(=O)c1ccccc1	104% (active)
CC(C)NC(=O)Nc1ccc2c(c1)C(=O)N([C@H](C)CO)C[C@H](C)[C@H](CN(C)C(=O)Nc1ccc(C(F)(F)F)cc1)OCCCC[C@@H](C)O2	104% (active)
CC(C)C#Cc1cnc2c(c1)C(=O)N([C@H](C)CO)C[C@@H](C)[C@H](CN(C)Cc1ccccc1)O2	-6.87%
C[C@H](CO)N1C[C@H](C)[C@@H](CN(C)S(=O)(=O)c2ccccc2)Oc2ncc(C#Cc3ccccc3F)cc2C1=O	120% (active)
OC[C@@H]1Nc2ccc(-c3ccc(F)cc3)cc2[C@@H]2[C@H]1CCN2Cc1ccc(F)cc1	22.6%
COc1ccc(-c2ccc3c(c2)[C@@H]2[C@@H](CCN2C(=O)Cc2ccccn2)[C@H](CO)N3C)cc1	90.9% (active)
C[C@H]1CN([C@@H](C)CO)C(=O)c2cc(-c3ccccc3)cnc2O[C@H]1CN(C)C(=O)C1CCOCC1	60.3%
COCC(=O)Nc1ccc2c(c1)C(=O)N(C)C[C@H](OC)[C@@H](C)CN(C(=O)c1cnccn1)[C@H](C)CO2	7.73%
OC[C@H]1[C@H](c2ccc(-c3cccnc3)cc2)[C@H]2CN(Cc3ccccn3)CCCCN21	79.7%
O=C(Nc1ccccc1)N1CCCCN2[C@H](CO)[C@@H](c3ccc(C#Cc4ccccn4)cc3)[C@H]2C1	108% (active)
COc1ccc(S(=O)(=O)Nc2ccc3c(c2)C(=O)N([C@H](C)CO)C[C@H](C)[C@@H](CN(C)C)OCCCC[C@H](C)O3)cc1	17.4% and 81.8%
Cc1noc(C)c1NC(=O)Nc1ccc2c(c1)C(=O)N([C@H](C)CO)C[C@H](C)[C@@H](CN(C)S(C)(=O)=O)OCCCC[C@H](C)O2	11.5%
